Cardiac RTF inh: cardiac RTF calcium desensitization. IANBD-labeled cardiac RTF, Ca2+ fluorescence. inhibition, % at 7.15 µM. 340,000 tested, 0.12% active;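 active means inhibition above the mean inhibition of all tested compounds plus 3 SD, cut at about 17% in these data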;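 further: assay run at fixed EC70 calcium of 1.6 mM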
Keap1-Nrf2 PPI: Keap1-Nrf2 (human) interaction inhibition. Keap1 Kelch-Nrf2 peptide fluorescence polarization, 1536-well. Q14145. inhibition, % at 9.4 µM. 340,000 tested, 0.15% active; in the data active means inhibition above about 12%;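 further: human Keap1 Kelch domain with fluorescein labeled Nrf2 9mer peptide probe; higher means more block of Keap1 binding to Nrf2 peptide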
Target sequence (Q14145 whole entry, looked up, the tested form may be a part): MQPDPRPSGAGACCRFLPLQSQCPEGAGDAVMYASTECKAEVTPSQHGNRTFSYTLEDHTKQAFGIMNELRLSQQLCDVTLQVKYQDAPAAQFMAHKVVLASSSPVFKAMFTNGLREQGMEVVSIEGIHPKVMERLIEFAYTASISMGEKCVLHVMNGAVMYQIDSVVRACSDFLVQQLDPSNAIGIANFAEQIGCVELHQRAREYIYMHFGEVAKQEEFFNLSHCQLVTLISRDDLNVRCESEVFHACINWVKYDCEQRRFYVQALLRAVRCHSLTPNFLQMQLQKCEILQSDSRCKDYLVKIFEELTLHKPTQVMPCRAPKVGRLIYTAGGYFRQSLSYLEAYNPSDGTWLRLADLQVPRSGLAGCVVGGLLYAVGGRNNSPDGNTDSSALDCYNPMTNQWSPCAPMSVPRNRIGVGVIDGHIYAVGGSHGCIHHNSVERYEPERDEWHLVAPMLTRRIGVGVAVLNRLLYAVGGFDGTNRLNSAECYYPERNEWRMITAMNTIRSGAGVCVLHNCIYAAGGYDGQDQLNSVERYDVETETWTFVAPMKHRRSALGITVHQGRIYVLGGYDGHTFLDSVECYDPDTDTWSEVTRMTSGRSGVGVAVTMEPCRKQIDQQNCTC
RTF Ca sens act: increases calcium sensitivity of human cardiac regulated thin filaments; P19429+P45379; IANBD-labeled TnC RTF fluorescence at EC20 calcium; 0% EC20 calcium, 100% full calcium; activation, % at 7.2 µM; 340,000 tested, 0.24% active; AID 493008;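 active means activation above the mean over all tested compounds plus 3 SD, cut at about 30% in these data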;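 further: rise in fluorescence read as greater calcium sensitivity of cardiac thin filaments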
LANA DNA inh: KSHV C-LANA DNA binding inhibition; 340,000 tested, 0.078% active; inhibition, % at 9 µM; MBP-C-LANA/FAM-LBS DNA binding, fluorescence polarization; AID 504423;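 active means highest replicate inhibition at or above 60% at 9 µM, even if other replicates fall short; inactive means all replicates below 60% inhibition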
E coli Lon inh: E. coli protease La inhibition; P0A9M0; purified E. coli Lon protease, fluorescence polarization; inhibition, % at 7.94 µM; 360,000 tested, 0.42% active; in the data active means inhibition above about 13%, passing the limit was not always enough
eLon confirm: confirmation of E. coli Lon protease inhibitors; shares compounds with E coli Lon inh; purified E. coli Lon, fluorescence polarization; inhibition, % at 7.94 µM; 1,400 tested, 31% active; in the data active means inhibition above about 16%
Hits are given with their value; ! = not active in a repeat. The list is not random: actives were taken first. Their share in the collection is about 0.82%.

`Cc1ccccc1C(=O)N1CCN(c2ccc(N3CCOCC3)nn2)CC1` gave Cardiac RTF inh inactive, Keap1-Nrf2 PPI inactive, RTF Ca sens act inactive, LANA DNA inh inactive, E coli Lon inh 23 and eLon confirm inactive.
`CCN1CCN(Cc2ccc(NC(=O)c3ccc(C)c(NC(=O)c4cccc5[nH]ccc45)c3)cc2C(F)(F)F)CC1` gave Cardiac RTF inh inactive, Keap1-Nrf2 PPI inactive, RTF Ca sens act inactive, LANA DNA inh inactive, E coli Lon inh 13! and eLon confirm inactive.
`Cc1cc2cc(CNC(=O)c3ccc(C)c([N+](=O)[O-])c3)ccc2[nH]1` gave Cardiac RTF inh inactive, Keap1-Nrf2 PPI inactive, RTF Ca sens act inactive, LANA DNA inh inactive, E coli Lon inh 21.5 and eLon confirm inactive.
`CCOC(=O)[C@@H](NC(=O)CC[C@H]1O[C@@H](n2ccc(=O)[nH]c2=O)[C@H](O)[C@@H]1O)C(C)C` gave E coli Lon inh inactive.
Screening CN(Cc1ccccn1)C(=O)c1cc(COc2ccc(F)c(F)c2)on1 returned E coli Lon inh inactive.
Screening CCCCC(=O)Nc1ccc(NC(=O)c2ccc([N+](=O)[O-])cc2)cc1OC returned Cardiac RTF inh inactive, Keap1-Nrf2 PPI inactive, RTF Ca sens act inactive, LANA DNA inh inactive and E coli Lon inh inactive.
Screening O=[N+]([O-])c1cccc(C(=S)N2CCN(c3ccc(F)cc3)CC2)c1 returned Cardiac RTF inh inactive, Keap1-Nrf2 PPI inactive, RTF Ca sens act inactive, LANA DNA inh inactive, E coli Lon inh 56 and eLon confirm inactive.
Screening Nc1nc2cc3c(cc2cc1C(=O)NCc1ccc(F)cc1)OCO3 returned E coli Lon inh inactive.
`CCc1nc2ccc(C(=O)NCc3ccccc3OC)cn2c1N(C)Cc1ccc(N(C)C)cc1` gave E coli Lon inh inactive.
Cc1ccc(/C=C2\Oc3cc(OC(=O)N4CCOCC4)ccc3C2=O)cc1 was read as Cardiac RTF inh inactive, Keap1-Nrf2 PPI inactive, RTF Ca sens act inactive, LANA DNA inh inactive and E coli Lon inh inactive.
CCOC(=O)Cc1ccc(Nc2nc(NCCOC)nc3ccsc23)cc1 was read as E coli Lon inh inactive.
`Fc1ccc(CN2CC[C@H]3C=CCc4cccc(c43)C2)cc1` gave Cardiac RTF inh inactive, Keap1-Nrf2 PPI inactive, RTF Ca sens act inactive, LANA DNA inh inactive, E coli Lon inh 30 and eLon confirm inactive.
For O=C(CC1CC1)Nc1ccc2c(c1)[C@H]1C[C@H](CC(=O)N3CCc4ccccc4C3)O[C@@H](CO)[C@H]1O2 the results were E coli Lon inh inactive.
For O=C1c2cccc3cccc(c23)C(=O)N1Cc1cccnc1 the results were Cardiac RTF inh inactive, Keap1-Nrf2 PPI inactive, RTF Ca sens act inactive, LANA DNA inh inactive and E coli Lon inh inactive.
Screening CCOC(=O)c1c(C)oc2c1c(C=NCCC(=O)O)c(O)c1ccccc12 returned Cardiac RTF inh inactive, Keap1-Nrf2 PPI inactive, RTF Ca sens act inactive, LANA DNA inh inactive, E coli Lon inh 15 and eLon confirm 30.
CCC(CC)C(=O)OCC(=O)Nc1cccc([N+](=O)[O-])c1 was read as Cardiac RTF inh inactive, Keap1-Nrf2 PPI inactive, RTF Ca sens act inactive, LANA DNA inh inactive, E coli Lon inh 16 and eLon confirm inactive.
`COc1cc(O)cc2cc3c(c(O)c12)C(=O)CC(C)(O)O3` (stereo not given) gave Cardiac RTF inh inactive, Keap1-Nrf2 PPI inactive, RTF Ca sens act inactive, LANA DNA inh inactive, E coli Lon inh 18 and eLon confirm 24.
Screening C1=C[C@@H]2CCN(Cc3ccccc3)Cc3cccc(c32)C1 returned Cardiac RTF inh inactive, Keap1-Nrf2 PPI inactive, RTF Ca sens act inactive, LANA DNA inh inactive, E coli Lon inh 33.9 and eLon confirm inactive.
For O=C(CN1CCN(Cc2ccc3c(c2)OCO3)CC1)Nc1ccc(F)cc1 the results were Cardiac RTF inh inactive, Keap1-Nrf2 PPI inactive, RTF Ca sens act inactive, LANA DNA inh inactive and E coli Lon inh inactive.
Cc1ccc(NC(=O)CC2SC3=NCCCN3C2=O)c(C)c1 (stereo not given) was read as Cardiac RTF inh inactive, Keap1-Nrf2 PPI inactive, RTF Ca sens act inactive, LANA DNA inh inactive, E coli Lon inh 64 and eLon confirm 17.
For Cc1cccc(N2N=C(C(=O)O)CCC2=O)c1 the results were Cardiac RTF inh inactive, Keap1-Nrf2 PPI inactive, RTF Ca sens act inactive, LANA DNA inh inactive, E coli Lon inh 37 and eLon confirm inactive.
CCCCC1=CC2=C(c3ccco3)C(=O)C(C)(OC(=O)c3ccc(OC)cc3)C(=O)C2=CN1c1ccc(OC)cc1 (stereo not given) was read as Cardiac RTF inh inactive, Keap1-Nrf2 PPI inactive, RTF Ca sens act inactive, LANA DNA inh inactive and E coli Lon inh inactive.
Screening O=C(COC(=O)c1cc[n+]([O-])cc1)Nc1cccc(Cl)c1Cl returned Cardiac RTF inh inactive, Keap1-Nrf2 PPI inactive, RTF Ca sens act inactive, LANA DNA inh inactive, E coli Lon inh 16 and eLon confirm inactive.
For Cc1cc(-c2csc(N)n2)c(C)n1C the results were Cardiac RTF inh inactive, Keap1-Nrf2 PPI inactive, RTF Ca sens act inactive, LANA DNA inh inactive, E coli Lon inh 16.2 and eLon confirm inactive.
For COc1ccc2c3c(cccc13)N(C)N=C2C the results were Cardiac RTF inh inactive, Keap1-Nrf2 PPI inactive, RTF Ca sens act inactive, LANA DNA inh inactive, E coli Lon inh 37 and eLon confirm 21.
Cc1ccc(NC(=S)N=Nc2c(O)[nH]c3ccccc23)cc1 was read as Cardiac RTF inh inactive, Keap1-Nrf2 PPI inactive, RTF Ca sens act inactive, LANA DNA inh inactive, E coli Lon inh 14 and eLon confirm inactive.
`COC(=O)C1=C(C)NC(C)=C(C(=O)OCC2CCCO2)C1c1cccc(Cl)c1` (stereo not given) gave Cardiac RTF inh inactive, Keap1-Nrf2 PPI inactive, RTF Ca sens act inactive, LANA DNA inh inactive, E coli Lon inh 22 and eLon confirm inactive.
C=CCNc1ncnc2c1ncn2[C@H]1CN(Cc2cc(OC)c(OC)c(OC)c2)C[C@@H](CO)O1 was read as E coli Lon inh inactive.
CCCCN(C(=O)NC(=O)Nc1ccccc1OC)S(C)(=O)=O was read as Cardiac RTF inh inactive, Keap1-Nrf2 PPI inactive, RTF Ca sens act inactive, LANA DNA inh inactive, E coli Lon inh 20 and eLon confirm inactive.
For O=C(Cn1ccc(=O)[nH]c1=O)c1ccc([N+](=O)[O-])o1 the results were E coli Lon inh inactive.
CCOc1cc(-c2ccc(N)c(OCC)c2)ccc1N was read as Cardiac RTF inh inactive, Keap1-Nrf2 PPI inactive, RTF Ca sens act inactive, LANA DNA inh inactive, E coli Lon inh 52 and eLon confirm 98.
Screening O=S(=O)(c1ccc2c(c1)OCCO2)N1CCC(n2cnc3cc(F)ccc32)CC1 returned Cardiac RTF inh inactive, Keap1-Nrf2 PPI inactive, RTF Ca sens act inactive, LANA DNA inh inactive, E coli Lon inh 17 and eLon confirm inactive.
Screening COc1ccc(OC)c(-c2cc(C(=O)N/N=C/c3ccc(F)cc3)c3ccccc3n2)c1 returned E coli Lon inh inactive.

Screens from PubChem BioAssay.
